Pf Dd2 growth – inhibitors of Plasmodium falciparum Dd2 growth; Potency, µM (titrated, usually from 28.9 µM), for inactives: at the top dose activity, negative = inhibition, hits mostly inhibitors; hit rate 4.3% among 120,000; P. falciparum Dd2 growth, SYBR Green, 72 h; active means well fitted inhibition curve with a large enough effect;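 further: plate controls were DMSO vehicle for no effect and reference drug for full effect; nearly all actives have a fitted effect of over 65% in size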
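Infected erythrocytes (Dd2, 0.3% parasitemia, 2.5% hematocrit final) are added to compound in RPMI-1640/Albumax II medium, grown 72 h at 37C in low oxygen, then lysed with saponin/Triton-X containing SYBR Green and read by fluorescence.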
Starred values were filed as active, the others as inactive; i = inactive; [ ] = dose if it differs, or a comment. The sample as a whole holds a higher share of hits than the screen did. Potency means the concentration at half of the fitted maximal effect.

SMILES	Pf Dd2 growth
CC(=O)N1CCN(C(=O)C[C@@H]2C[C@@H](C(C)C)[C@H](CNC(=O)C3CC3)C=C2C)CC1	i
OC(c1cccc(C(F)(F)F)c1)c1nc(Nc2cccc(Cl)c2)n[nH]1 (stereo not drawn)	7.9µM*
Cn1cc(CN2CCN(C(=O)c3c[nH]c4ccccc34)CC2)ccc1=O	-12%
CCCS(=O)(=O)N1CC[C@@H](CC(=O)O)[C@@H](CC2=NCCc3cc(OC)ccc32)C1	-14%[44.1 µM]
O=C(c1ccc(F)cc1)N1C[C@@H]2C[C@H](C1)c1c(NS(=O)(=O)c3cccc(F)c3)ccc(=O)n1C2	-5%
CC1(c2ccccc2)N(Cc2ccccc2C#N)C(=O)OC12CCN(C(=O)c1ccc(F)cc1)CC2 (stereo not drawn)	i
Cc1cc(C)cc(OCCn2c(CCNC(=O)C3CCCCC3)nc3ccccc32)c1	10%
N#Cc1cccc(CN2CCOC[C@H]2c2ncc(-c3ccc(F)cc3)[nH]2)c1	-10%[44.1 µM]
COc1cccc(NC(=O)Cn2nc(N3CCN(c4ccccc4)CC3)ccc2=O)c1	-10%
CN1C(=O)CS(=O)(=O)C12CCNCC2	2%
COC(=O)[C@@H]1Cc2c([nH]c3ccccc23)[C@H]2C[C@@H](N3CCOCC3)C[C@@H](c3ccc(F)cc3)N21	-14%
CC(C)c1nnc(C2CN(C(=O)c3nccc4ccccc34)CC23CCOCC3)o1 (stereo not drawn)	i
Cc1cc(F)ccc1NC(=O)CCC1CCCN(C(=O)Cc2ccc3c(c2)OCO3)C1 (stereo not drawn)	-1%
O=C(NCc1ccc(F)cc1)c1nc(-c2ccccc2)c2cnccn12	4µM*
N#Cc1cccc(CN2C[C@H](O)C[C@H]2c2nc(-c3ccc4c(c3)OCO4)no2)c1	i
CCN1C(=O)Cc2ccccc2C1C(=O)NCc1ccc(OC)cc1 (stereo not drawn)	-6%
CO[C@H]1C(=O)N(C2CCN(S(=O)(=O)Cc3ccccc3)CC2)[C@H]1c1ccncc1	11%
O=C(O)C(c1cccc2c1OCC2)N1CCCN(c2ncccn2)CC1 (stereo not drawn)	-18%
CC(NC(=O)c1ccccc1)c1nc2ccccc2n1Cc1ccc(Cl)cc1 (stereo not drawn)	-15%
COc1ccc(OC)c(NC(=O)c2ccc3c(SCC(=O)O)c4c(nc3c2)CCCC4)c1	10µM*
CCOC(=O)c1ccc(N2C(=O)c3n[nH]c(-c4cccs4)c3C2c2ccc(OC)cc2OC)cc1 (stereo not drawn)	11µM*
CC1CCN(C(=O)c2ccc(-c3ccc(N4CCSCC4)nc3)cc2)CC1	i
CN1CC(=O)N(c2ccc(Cl)cc2)Cc2c(NCc3ccc(F)cc3)ncnc21	7.9µM*
O=C(Cn1nc2c(cc1=O)CCCCC2)NCc1nc2ccccc2[nH]1	-7%
CC(=O)N1CCC(C(=O)N2CC(c3ccccc3)C(C)(C)C2)CC1 (stereo not drawn)	-3%
SMILES	Pf Dd2 growth
CN1CCCCC(CC(=O)O)C1=O (stereo not drawn)	7%
O=C1CCN(Cc2cccc(F)c2)CCCC(c2nc(-c3cccnc3)no2)CCN1 (stereo not drawn)	-17%
COc1ccc(C(=O)N2CCC3(C2)C(=NC2CCCCC2)NC(=O)N3c2cccc(OC)c2)cc1 (stereo not drawn)	32%
COc1ccc(C(=O)NC2CCc3n[nH]c(=O)n3CC2)c(OC)n1 (stereo not drawn)	57%
CN1C(=O)CCCCC1C(=O)N1CCCC1 (stereo not drawn)	i
CN1CCN(Cc2nc(C3(O)CCN(Cc4ccccc4)CC3)cs2)CC1	i
CCc1noc(C)c1C(=O)N1CCC(c2[nH]ncc2-c2ccccc2C)CC1	-29%
OC(Cc1ccccc1)c1ccc2c(c1)CN(Cc1ccc(OC(F)F)cc1)CCO2 (stereo not drawn)	-9%
CC(C)c1cc(CN(C)C(=O)CN2C(=O)OC[C@@H]2c2ccccc2)no1	-15%
NCc1ccc(-c2ccc(F)cc2)cc1	10µM*
CCOc1ccccc1NC(=O)c1sc2nc3c(cc2c1N)CN(Cc1ccccc1)CC3	10µM*
CC(CNC(=O)C1CCN(C(=O)c2ncn3c2COC(c2ccc(F)cc2)C3)CC1)c1ccccc1 (stereo not drawn)	-12%
CN(C)C(=O)N1CCCN(c2nc3ncccc3o2)CC1	4%[44.1 µM]
CCc1ccc(CN(C)C(C(=O)O)c2c(OC)cccc2OC)nc1 (stereo not drawn)	-15%
COc1ccc(CN2CCC[C@H]2c2nc(-c3ccnc(N4CCOCC4)c3)no2)cc1	-26%[44.1 µM]
O=C(Nc1ccc(Cl)c(-c2nc3ccccc3o2)c1)c1ccc(-c2cccc([N+](=O)[O-])c2)o1	-12%
COCCc1nc(-c2cnc(C3CC3)nc2)n(-c2ccc(F)cc2F)n1	-2%
COc1ccc(-c2nnc3ccc(NC(C)C)nn23)nc1	i
COc1cccc(-c2nc3cc4c(cc3cc2CN2CCCOCC2)OCO4)c1OC	-3%
CCCNC(=O)C(NC(=O)c1ccccc1C)C1CCN(C(=O)C2CCCC2)CC1 (stereo not drawn)	-17%
O=C1NCC2(CCN(C(=O)c3ccc(C(F)(F)F)cc3)CC2)Oc2ccccc21	i
Cn1cncc1-c1nnc([C@H]2CCN(C(=O)c3ccncc3)C2)o1	-4%[44.1 µM]
Cc1c(Cl)cccc1-n1ncc(C(=O)N2CCC(C)CC2)c1C1CCN(C(=O)OC(C)(C)C)CC1	11µM*
COCCNc1ccc(-c2noc([C@@H]3CCCN3C3CCC3)n2)cn1	i
CC(C)C(=O)N1CCC(NCCOc2ccccc2Cl)CC1	-3%
SMILES	Pf Dd2 growth
CCC(C)NC(=O)N1CCC(c2nn(CC(=O)NC)c3c2COCC3)CC1 (stereo not drawn)	26%[5.79 µM]
COc1ccc(-c2nc3c(c(SCC(=O)Nc4cccc(O)c4)n2)Cc2c(CO)cnc(C)c2O3)cc1	5.6µM*
COc1ccc(CNC(=O)c2cc(C3CC3)nc3c2c(C)nn3-c2cccc(Cl)c2C)cc1	6%
COc1ccc(-c2cc(N3CCC(NC(=O)c4cc(F)ccc4Cl)C3)n[nH]2)cc1 (stereo not drawn)	-13%
CCCNC(=O)N1CCC2(CCCN(Cc3cccc(F)c3F)C2=O)C1 (stereo not drawn)	-10%
Cc1ccc(-c2nnc(C3CN(C(=O)c4cccc(F)c4)CC34CCOCC4)o2)cc1 (stereo not drawn)	4µM*
O=C1NC(=NC2CCCC2)C2(CCCN(Cc3cccnc3)C2)N1c1cccnc1 (stereo not drawn)	7%
Cc1ccccc1-c1cccc(C(=O)N(C)Cc2ncc[nH]2)c1	-8%
CCOc1ccc(NC(=O)N2CCc3cc(OC)c(OC)cc3C2CNC(=O)CC(C)C)cc1 (stereo not drawn)	i
COc1cccc(Nc2ncc(-c3c(C)noc3C)c3c2OCC3)c1	5%[44.1 µM]
CCC(C(=O)Nc1cc(-c2nc3cccnc3s2)ccc1C)c1ccccc1 (stereo not drawn)	10µM*
COc1ccc(NC(=O)c2sc3nc(C)c(C(=O)Nc4ccc(C)cc4C)c(-c4sccc4C)c3c2N)cc1	3.2µM*
CCN(CC)c1cc(CCC(=O)N2CCN(c3cccc(OC)c3)CC2)ccn1	i
CCN(CC)S(=O)(=O)c1ccc(NC(=O)c2cc3ccc4cccnc4c3[nH]2)cc1	11µM*
CC1=C[C@@H](CN2CCN(c3ncccn3)CC2)[C@H](C(C)C)C[C@H]1Cc1nnc(-c2cncn2C)o1	-6%
COc1ccc(OCC(=O)N2CCN(CCc3ccncc3)CC2)cc1	19%
COCCC1(C(=O)O)CCCN(CCCn2ccnc2C)C1 (stereo not drawn)	4%
COCCN1CCC(CN(Cc2ccncc2)C(=O)c2ccc(=O)n(C)n2)CC1	1%
CN(C)CCN1CCCN(C(=O)CCc2ccccc2)c2ccccc21	7.1µM*

Source: PubChem
